# In PubChem BioAssay AID2472 (National Center for Advancing Translational Sciences (NCATS), 2010):
# Out of some 290,000 compounds screened, about 2,000 (0.69%) were called active. No stated cut-off is given here; in the data, active means activity change below about -30%; inactive means the rest, inconclusive results apart. What follows is part of a selection rich in actives, with near analogues and random picks from the rest.
# Experiment: qHTS Assay for Inhibitors of Fructose-1,6-bisphosphate Aldolase from Giardia Lamblia: Coupling assay counterscreen
# Settings: coupling enzyme system counterscreen, AmpLite Red fluorescence; at 58.2 µM (top of the series)
# How it was run: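 Compounds tested against the coupling enzymes alone at 57.5 uM final; readout was AmpLite Red fluorescence (525/598 nm) after 20 min at RT.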
# On the % scale 0 is the no-effect control and ±100 the full control effect.
row,Structure (SMILES),"activity change, negative = inhibition"
1,Cn1c(=O)c2cn(-c3cccc4ccccc34)cc2n(C)c1=O,-34.2% (active)
2,COc1cccc(CC2(CO)CCCN(CC3=Cc4cc(OC)ccc4OC3)C2)c1 (stereo not drawn),-1.06% (inactive)
3,CC[C@@H](C)[C@H](NC(=O)CCc1c(C)c2cc3c4c(oc3c(C)c2oc1=O)CCCC4)C(=O)O,0.476% (inactive)
4,Cc1cccc(C)c1NC(=O)CN1C(=O)C(C)Oc2ccccc21 (stereo not drawn),0.123% (inactive)
5,COc1ccc(OC)c(-n2cc3c(=O)n(C)c(=O)n(C)c3c2)c1,-33.3% (active)
6,COc1cc(N=Cc2c(O)[nH]c3ccccc23)cc(OC)c1OC,-1.7% (inactive)
7,COc1ccc2[nH]cc(CCNc3cc(-c4ccccc4CN(C)C)ncn3)c2c1,-1.84% (inactive)
8,COc1ccccc1OCc1nnc(SCC(N)=O)n1-c1ccccc1,-0.0181% (inactive)
9,Cc1cc(C)c(/C=C2\C(=O)Nc3ccccc32)[nH]1,-3.49% (inactive)
10,Cc1cc(CNC(=O)C2CCC(=O)N(CCc3ccc(Cl)cc3)C2)no1 (stereo not drawn),2.61% (inactive)
11,C=C1CCN(Cc2ccc(OC)cc2)S(=O)(=O)c2ccccc21,-9.95% (inactive)
12,O=C(N/N=C/c1c(Cl)[nH]c2ccccc12)c1sc2ccccc2c1Cl,-8.68% (inactive)
13,C#CCN1C(=O)C(O)(CC(=O)c2cc(OC)ccc2OC)c2ccccc21 (stereo not drawn),2.24% (inactive)
14,CC(C)CNC(=S)NC(=O)c1ccc(Cl)cc1,-5.21% (inactive)
15,COc1ccc(-c2nc3c(c4c2C[C@H](c2ccccc2)OC4)CN(C(=O)c2ccco2)CC3)c(C)c1,-0.274% (inactive)
16,COC1=C(N2CCOCC2)C(=O)c2ccccc2C1=O,-31.1% (active)
17,Cc1ccc(OCC(=O)Nc2ccccc2Sc2ccc(Cl)cc2)c([N+](=O)[O-])n1,-30.3% (active)
18,O=C1Nc2ccc([N+](=O)[O-])cc2C1=Nc1cccc(CO)c1,-33% (active)
19,COc1ccc2c(c1)N(C)/C(=C1/SC(=S)N(NC(C)=O)C1=O)S2,-2.99% (inactive)
20,COc1ccc(C2=Nn3c(nnc3-c3ccccc3O)SC2)cc1,-2.11% (inactive)
21,CC(C)CC[n+]1ccn(C2=C([O-])c3ccccc3C(=O)/C2=N\S(=O)(=O)c2ccccc2)c1,-54.9% (active)
22,O=C(NCc1ccco1)O[C@@H]1C(=O)c2cc(Br)ccc2O[C@H]1c1ccc2c(c1)OCO2,-0.223% (inactive)
23,COc1cccc([C@@H]2Oc3ccc(Br)cc3C(=O)[C@H]2OC(=O)NCc2ccc3c(c2)OCO3)c1,1.06% (inactive)
24,CN(CCc1ccccn1)C(=O)c1ccc(OC2CCN(CCc3ccccc3)CC2)cc1,6.37% (inactive)
25,CCOC(=O)C1=C(C(=O)OCC)C(C(=O)OCC)N(S(=O)(=O)C(F)(F)F)c2ccccc21 (stereo not drawn),0.565% (inactive)
26,Clc1ccccc1CSc1nnc(-c2ccco2)c(-c2ccco2)n1,-6.43% (inactive)
27,Cc1cc2nc3c(=O)n(Cc4ccccc4)c(=O)[nH]c3nc2cc1N,-26.3% (inactive)
28,CC(C)(C)OC(=O)NCCCCC1=CC2=CC(=O)C(C)(OC(=O)c3cccs3)C(=O)C2=CO1 (stereo not drawn),0.595% (inactive)
